Experimental findings from the supplement of paper PMC9897528 are described below.

The structures appear in SMILES notation. Values without a mark were called inactive.
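Note: conidia screened in RPMI 1640 medium under 5% CO2, growth read by spectrophotometer, medium with 0.5% DMSO serving as the untreated reference.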

The subject of this assay is Scedosporium aurantiacum CBS 136046. Briefly: growth inhibition relative to DMSO control (OD600); higher = more antifungal activity, active = 80 or more; extreme values may be limits of the assay. The note with it: 5 µM; 72 h; 37 °C.
For the compound `NS(=O)(=O)c1ccc(NC(=O)NC(c2ccccc2)c2ccccc2)cc1`, the growth inhibition was 25.6%.

Turning to `CCOC(=O)N1CCN(c2ccc(Cl)cc2)CC1`, the growth inhibition is 10.6%.

Turning to `COc1ccccc1NC(=O)c1ccccc1Sc1ccc([N+](=O)[O-])cc1`, the growth inhibition was 22.6%.

Take `CCNC(=O)Nc1cn2c(-c3ncc(CC)cn3)cc(-c3cccnc3)cc2n1`: the growth inhibition is 0%.

For `Nc1nc(O)c2ncn([C@@H]3O[C@H](CO)[C@@H](O)[C@H]3F)c2n1`, the growth inhibition is 17.4%.

On to `O=C(NO)C1(CS(=O)(=O)c2ccc(Oc3ccc(Cl)cc3)cc2)CCOCC1`, for which the growth inhibition is 7.63%.

For the compound `Cc1cc(C)n(O)c(=O)c1`, the growth inhibition was 0.961%.

As to `CN(C)CCCOc1ccc(-c2ccc3ncc4c(c3c2)n(C2CCOCC2)c(=O)n4C)cn1`, the growth inhibition is 3.43%.

With `O=C(CP(=O)(O)O)NCCc1cccc(Oc2ccccc2)c1`, the growth inhibition was 31.5%.

With `Nc1nc2c(ncn2/C=C2/CC2(CO)CO)c(=O)[nH]1`, the growth inhibition was 1.28%.

As for `COc1cc(NCc2ccc3nc(N)nc(N)c3c2C)cc(OC)c1OC`, the growth inhibition is 0.273%.

Regarding `OB1OCc2c1ccc(Cl)c2F`, the growth inhibition was 0.00748%.

`CCCC1(C2CC2)c2cc(Cl)ccc2NC(=O)N1C` (stereo not drawn): the growth inhibition was 18.8%.

For the compound `c1ccc(Cn2c(-c3ccccn3)nc3ccccc32)cc1`, the growth inhibition was 14.3%.

With `CN(O)C(=O)c1cc2c(CN3CCC[C@H]3C(N)=O)cn(Cc3ccc(F)cc3)c2cn1`, the growth inhibition is 1.58%.

Regarding `CCOC(=O)/C=C/[C@H](C[C@@H]1CCNC1=O)NC(=O)[C@H](CC)n1cccc(NC(=O)c2cc(C)on2)c1=O`, the growth inhibition is 2%.

Take `Cc1ccc(Oc2ccccc2-c2csc(N=C3NCCCN3)n2)c(C)c1`: the growth inhibition was 68%.

In the case of `N#Cc1cc([N+](=O)[O-])ccc1Oc1ccccc1Cl`, the growth inhibition was 20.3%.

Turning to `Cc1[nH]c2ccccc2c1CCNCc1ccc(/C=C/C(=O)NO)cc1`, the growth inhibition is 26.8%.

Regarding `Cc1onc(-c2ccccc2)c1-c1ccc(S(N)(=O)=O)cc1`, the growth inhibition was 41.2%.

In the case of `O=C(CSc1nnc(Br)n1-c1ccc(C2CC2)c2ccccc12)Nc1ccc(C(=O)O)cc1Cl`, the growth inhibition is 18.4%.

As for `Fc1ccc2c(/C=C/c3cccnc3)c[nH]c2c1`, the growth inhibition was 5.3%.

Regarding `O=C(N[C@H](Cc1cccc2ccccc12)C(=O)NCCc1c[nH]cn1)C1Cc2ccccc2C1`, the growth inhibition is 2.31%.

As for `CC(C)(C)c1ccc(C(Cn2cccc(C(F)(F)F)c2=O)NC2Cc3ccccc3C2)cc1` (stereo not drawn), the growth inhibition was 28.9%.

`COc1ccc(NS(=O)(=O)c2ccc(Cl)s2)cn1`: the growth inhibition is 11.2%.

Turning to `C[C@H](NC(=O)C(=O)Nc1ccccc1C(C)(C)C)C(=O)N[C@@H](CC(=O)O)C(=O)COc1c(F)c(F)cc(F)c1F`, the growth inhibition is 11.6%.

`CC(C)(C)c1ccc(Oc2ccc(N)cc2)cc1`: the growth inhibition was 15.8%.

Turning to `CC(Cc1ccccc1)C(=O)Nc1ccc(Cl)cc1C(=O)O` (stereo not drawn), the growth inhibition was 0%.

With `Cc1cc(-c2ccccc2)c(C(=O)C(=O)Nc2ccc(N3CCN(c4ncc(F)cn4)CC3)cc2)n1C`, the growth inhibition was 81.8% (active).

For `CC[C@H]1OC(=O)[C@H](C)[C@@H](O[C@H]2C[C@@](C)(OC)[C@@H](O)[C@H](C)O2)[C@H](C)[C@@H](O[C@@H]2O[C@H](C)C[C@H](N(C)C)[C@H]2O)[C@](C)(O)C[C@@H](C)C(=O)[C@H](C)[C@@H](O)[C@]1(C)O`, the growth inhibition was 0.273%.

With `CCCCc1ccc(S(=O)(=O)Nc2cc(C)on2)cc1`, the growth inhibition was 2.13%.

In the case of `O=C(NC(=O)N1CCCc2ccccc21)c1cccc(Cl)c1`, the growth inhibition is 5.71%.

Turning to `CC(C)Oc1ccc(-c2nc(-c3cccc4c3CC[C@@H]4NCCO)no2)cc1C#N`, the growth inhibition was 25.4%.

In the case of `CC(C)CCN1C(=O)C(C2=NS(=O)(=O)c3cc(NS(C)(=O)=O)ccc3N2)=C(O)[C@@H]2[C@H]3CC[C@H](C3)[C@@H]21`, the growth inhibition was 28.5%.

As for `CCCCCCCCCN1C[C@@H](O)[C@H](O)[C@@H](O)[C@@H]1CO`, the growth inhibition is 13.7%.

With `O=C(NCCN1CCCCC1)c1cccc(C(F)(F)F)c1`, the growth inhibition was 10.1%.

As for `Cc1ccc(C)c(OCCCCCCN2C[C@H](O)[C@@H](O)[C@H](O)[C@H]2CO)c1`, the growth inhibition is 15.9%.

`O=C(O)c1ccc(-n2nc(-c3ccccc3O)nc2-c2ccccc2O)cc1`: the growth inhibition is 0.0499%.
